Inconclusive results are not listed. Unmarked numbers belong to inactive results. Activity calls are given as the source filed them. The call rests on the fitted dose curve; in most records, active means well fitted inhibition curve with a large enough effect; inconclusive means small, poorly fitted or top-dose-only effect; inactive means flat fitted curve, though single readings scatter.
On the % scale 0 is the no-effect control and ±100 the full control effect; potency means the concentration at half of the fitted maximal effect.

Chain of Ubiquitin carboxyl-terminal hydrolase 1 (Homo sapiens) (O94782 whole entry, looked up): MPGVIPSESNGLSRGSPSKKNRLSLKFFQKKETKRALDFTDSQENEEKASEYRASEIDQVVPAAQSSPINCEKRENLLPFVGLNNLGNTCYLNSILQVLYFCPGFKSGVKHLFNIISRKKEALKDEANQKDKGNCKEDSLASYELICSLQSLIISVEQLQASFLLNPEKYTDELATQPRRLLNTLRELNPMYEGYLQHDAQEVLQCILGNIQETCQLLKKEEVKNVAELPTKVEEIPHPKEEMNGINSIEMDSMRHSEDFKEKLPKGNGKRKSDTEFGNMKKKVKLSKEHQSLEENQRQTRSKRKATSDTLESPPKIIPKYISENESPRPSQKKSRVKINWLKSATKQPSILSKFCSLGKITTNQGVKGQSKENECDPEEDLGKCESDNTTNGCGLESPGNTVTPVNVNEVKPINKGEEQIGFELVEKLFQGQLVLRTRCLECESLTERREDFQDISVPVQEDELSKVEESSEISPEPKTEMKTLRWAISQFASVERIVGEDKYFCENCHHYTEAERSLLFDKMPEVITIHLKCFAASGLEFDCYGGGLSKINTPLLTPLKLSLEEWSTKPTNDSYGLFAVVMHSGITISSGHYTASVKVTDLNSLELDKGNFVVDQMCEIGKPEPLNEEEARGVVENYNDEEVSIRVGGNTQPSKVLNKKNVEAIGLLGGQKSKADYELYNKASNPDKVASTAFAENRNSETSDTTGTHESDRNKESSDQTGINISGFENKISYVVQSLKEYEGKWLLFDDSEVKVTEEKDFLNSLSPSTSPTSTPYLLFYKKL

This experiment has as its target Ubiquitin carboxyl-terminal hydrolase 1 (Homo sapiens) (UniProt O94782). Kind of experiment: Inhibitors of USP1/UAF1: Pilot qHTS (AID 504865). Further: nearly all actives have a fitted effect of over 35% in size.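 On activity change, negative = inhibition: rhodamine fluorescence freed from ubiquitin-rhodamine substrate followed over time; top concentration of the series differs between compounds.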 Conditions: purified USP1/UAF1, Ub-rhodamine cleavage fluorescence; series mostly up to 114 µM; activity change, negative = inhibition: at the top concentration. The text has this:
Deubiquitinating enzymes (DUBs) are a class of enzymes that can cleave isopeptide bond formed between the C-terminal carboxylate of ubiquitin and a lysine side-chain amino group on the target protein. Among them, ubiquitin specific proteases (USPs) constitute the largest DUB family. Human USPs are emerging as promising targets for pharmacological intervention because of their connection to a number of human diseases, including prostate, colon and breast cancer (1, 2), pediatric acute lymphoblastic leukemia (3), and familial cylindromatosis (4). The advantage of inhibiting USPs lies in the potential specificity of therapeutic intervention that can lead to better efficacy and reduce nonspecific side effects.
In a collaboration between the University of Delaware and the NIH Chemical Genomics Center, a high-throughput screen assay was developed to screen for USP1/UAF1 inhibitors. This miniaturized assay has a fluorescent read-out and is used to screen the NIH Molecular Libraries Small Molecule Repository (MLSMR) in order to identify a small molecule that inhibits USP1.
NIH Chemical Genomics Center [NCGC]
NIH Molecular Libraries Probe Centers Network [MLPCN]
Assay Submitter (PI): Zhihao Zhuang, University of Delaware
1. Priolo, C., et al. (2006) The isopeptidase USP2a protects human prostate cancer from apoptosis. Cancer Res 66, 8625-8632
2. Popov, N., et al. (2007) The ubiquitin-specific protease USP28 is required for MYC stability. Nat Cell Biol 9, 765-774
3. De Pitta, C., et al. (2005) A leukemia-enriched cDNA microarray platform identifies new transcripts with relevance to the biology of pediatric acute lymphoblastic leukemia. Haematologica 90, 890-898
4. Kovalenko, A., et al. (2003) The tumour suppressor CYLD negatively regulates NF-kappaB signalling by deubiquitination. Nature 424, 801-805
3 microliters of reagents (buffer in columns 3 and 4 as negative control and 1nM USP1/UAF1 complex in columns 1, 2, and 5-48) are dispensed into Greiner black solid bottom 1536-well assay plates. Compounds are then transferred via Kalypsys pin tool equipped with 1536-pin array (10nl slotted pins, V&P Scientific, San Diego, CA). Following an incubation step of 15 min at room temperature, 1ul of Ub-Rho substrate (150nM final concentration) is added to initiate the reaction. The plates are immediately centrifuged at 1000 rpm for 15 seconds, and subsequently transferred to a ViewLux high-throughput CCD imager (PerkinElmer) wherein kinetic measurements of fluorescence are acquired using 480 nm excitation/540 nm emission filter set (6 reads every 60 seconds, see Table 1). All reagents are diluted in an assay buffer consisting of 50mM HEPES (pH 7.8), 0.5mM EDTA, 0.1 mg/ml BSA, 1mM TCEP, and 0.01% Tween-20.
As to `CC(C)CN(C[C@@H](O)[C@H](Cc1ccccc1)NC(=O)O[C@H]1CO[C@H]2OCC[C@H]21)S(=O)(=O)c1ccc(N)cc1`, the “activity change, negative = inhibition” value is -2.3%.
Turning to `CS(=O)(=O)c1ccc(C2=C(c3ccccc3)C(=O)OC2)cc1`, the “activity change, negative = inhibition” value was -3.54%.
Same read-out and setting: to `NCC1CCC(C(=O)O)CC1` (configuration not stated) belongs 14.2% [at 54.9 µM]; to `C[C@H]1O[C@@H](n2cc(F)c(=O)[nH]c2=O)[C@H](O)[C@H]1O`, -5.5%; to `OC(c1cc(C(F)(F)F)nc2c(C(F)(F)F)cccc12)C1CCCCN1` (configuration not stated), -9.98%.
Same read-out and setting: as for `CCCCC(C=O)NC(=O)C(CC(C)C)NC(=O)OCc1ccccc1` (configuration not stated), the figure is -11.8%; as for `CN(C)CCN(Cc1ccc(Cl)cc1)c1ccccn1`, 7.78% [at 54.9 µM]; as for `NS(=O)(=O)c1cc(Cl)c(Cl)c(S(N)(=O)=O)c1`, 16.6% [at 54.9 µM].
The same measure, in the same setting: to `CC1(C)OC2CC3C4CC(F)C5=CC(=O)C=CC5(C)C4C(O)CC3(C)[C@]2(C(=O)CO)O1` (some centres not stated) belongs -4.5%; to `Cc1cc(NC(=O)Nc2ccc(N(C)C)cc2)c2cc(F)cc(F)c2n1`, -8.09%; to `CC1C(=O)OC2C(O)C34C5CC(C(C)(C)C)C36C(OC(=O)C6O)OC4(C(=O)O5)C12O` (configuration not stated), -4.31%.
`N#Cc1c(N(CC(=O)O)CC(=O)O)sc(C(=O)O)c1CC(=O)O`: the “activity change, negative = inhibition” value was -4.15%.
For `Cc1ccc(NC(=O)c2cccc(N(C)C)c2)cc1NC(=O)c1ccc(O)cc1`, the “activity change, negative = inhibition” value is -13.5%.
Same read-out and setting: to `COc1cc2c(cc1OC)CC(=O)N(CCCN(C)C[C@H]1Cc3cc(OC)c(OC)cc31)CC2` belongs -5.95%.
As to `CC(NCCc1ccc(O)cc1)C(O)c1ccc(O)cc1` (configuration not stated), the “activity change, negative = inhibition” value is -13.9%.
Take `CN1CCN2c3ncccc3Cc3ccccc3C2C1` (configuration not stated): the Potency entry was “inactive”.
On to `COc1ccnc(CS(=O)c2nc3ccc(OC(F)F)cc3[nH]2)c1OC` (configuration not stated), for which the “activity change, negative = inhibition” value is -5.1%.
As for `Nc1ccn([C@@H]2O[C@H](CO)[C@@H](O)[C@H]2O)c(=O)n1`, the “activity change, negative = inhibition” value was 3.3%.
Take `O=C(O)c1nc(=O)[nH]c(=O)[nH]1`: the “activity change, negative = inhibition” value was -6.75%.
The same measure, in the same setting: as for `COc1c(C)c2c(c(O)c1CC=C(C)CCC(=O)OCCN1CCOCC1)C(=O)OC2`, the figure is -2.22%; as for `CN[C@H]1[C@@H](O[C@@H]2[C@H](O[C@@H]3[C@@H](O)[C@@H](O)[C@@H](N=C(N)N)[C@@H](O)[C@@H]3N=C(N)N)O[C@H](C)[C@@]2(O)C=O)O[C@@H](CO)[C@@H](O)[C@H]1O`, 11.8% [at 54.9 µM]; as for `CCCCC[C@H](O)C=C[C@H]1[C@H](O)CC(=O)[C@H]1CCCCCCC(=O)O`, -14.6%.
Same read-out and setting: as for `CN1CC(=O)N2C(Cc3c([nH]c4ccccc34)[C@H]2c2ccc3c(c2)OCO3)C1=O` (some centres not stated), the figure is -11.6%.
For the molecule `Cc1cc2nc3c(=O)[nH]c(=O)nc-3n(CC(O)C(O)C(O)CO)c2cc1C` (configuration not stated), the Potency is 31.6 µM (active).
Consider `O=C1C(CCC(O)c2ccc(F)cc2)C(c2ccc(O)cc2)N1c1ccc(F)cc1` (configuration not stated), for which the “activity change, negative = inhibition” value is -14.8%.
For the molecule `N#CC(c1ccc(Cl)cc1)c1c(Cl)cc(-n2ncc(=O)[nH]c2=O)cc1Cl` (configuration not stated), the Potency was 79.4 µM (active).
As for `COc1nccc(-c2c(-c3ccc(F)cc3)ncn2C2CCC(O)CC2)n1` (configuration not stated), the “activity change, negative = inhibition” value is -1.25%.
